# Data as given in PMC7862700, “An all-to-all approach to the identification of sequence-specific readers for epigenetic DNA modifications on cytosine”.
# Experiments:
# Assay in all cases: DAPPL (digital affinity profiling via proximity ligation, sequencing); 10 mM Tris-HCl pH 7.5, 50 mM NaCl, 1 mM DTT, 4% glycerol, room temperature, 30 min; GST-TFs on glutathione beads, 16-mer random dsDNA library, 0.1% formaldehyde crosslink after washing; high values mean tight binding
# Conditions in all cases: protein: recombinant; tags: N-terminal GST; dsDNA, one strand shown
# FLI1 = biological target: T1, FLI1 (Homo sapiens, UniProt Q01543 1-452)
# T1 sequence: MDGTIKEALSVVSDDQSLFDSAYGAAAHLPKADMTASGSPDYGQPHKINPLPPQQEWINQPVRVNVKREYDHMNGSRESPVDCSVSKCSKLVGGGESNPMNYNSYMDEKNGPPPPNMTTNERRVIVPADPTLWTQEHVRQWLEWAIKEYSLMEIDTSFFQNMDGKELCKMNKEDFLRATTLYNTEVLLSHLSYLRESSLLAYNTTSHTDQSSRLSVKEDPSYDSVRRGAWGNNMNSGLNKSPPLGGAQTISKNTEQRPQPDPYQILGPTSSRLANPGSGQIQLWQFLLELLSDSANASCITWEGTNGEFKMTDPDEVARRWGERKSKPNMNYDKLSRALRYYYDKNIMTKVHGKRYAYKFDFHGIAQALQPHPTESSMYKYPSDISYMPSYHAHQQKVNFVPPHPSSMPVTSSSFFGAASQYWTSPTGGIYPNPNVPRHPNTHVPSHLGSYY
# Outline: (§1)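 Beads coated with glutathione captured GST-fused human transcription factors that had been expressed in yeast, and the factors were then given DNA barcodes and pooled with a tag-only sample. The pools were incubated with 200 nmole of a random double-stranded 16-mer DNA library in Tris/NaCl/DTT/glycerol buffer for 30 min at room temperature, washed, crosslinked with 0.1% formaldehyde and proximity-ligated with BsaI/T4 ligase at 37 °C for 1 h. PCR amplification and Illumina NextSeq500 sequencing came last. Binding signal is each hexamer's read frequency for a factor divided by its frequency for the tag-only sample.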
# ELK1 = biological target: T2, ELK1 (Homo sapiens, UniProt P19419 1-428)
# T2 sequence: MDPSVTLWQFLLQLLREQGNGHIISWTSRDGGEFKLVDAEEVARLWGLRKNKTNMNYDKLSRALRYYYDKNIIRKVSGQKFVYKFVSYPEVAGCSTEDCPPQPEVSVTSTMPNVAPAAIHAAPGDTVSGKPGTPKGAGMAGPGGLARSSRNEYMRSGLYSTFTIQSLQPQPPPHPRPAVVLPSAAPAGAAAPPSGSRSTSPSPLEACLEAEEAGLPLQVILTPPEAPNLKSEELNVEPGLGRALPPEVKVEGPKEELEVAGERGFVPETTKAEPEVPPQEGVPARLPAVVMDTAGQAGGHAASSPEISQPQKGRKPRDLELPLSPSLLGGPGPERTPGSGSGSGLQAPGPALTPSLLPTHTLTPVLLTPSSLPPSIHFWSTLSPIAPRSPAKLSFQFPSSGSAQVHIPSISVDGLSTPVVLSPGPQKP
# Outline: as §1
# GABPA = biological target: T3, GABPA (Homo sapiens, UniProt Q06546 1-454)
# T3 sequence: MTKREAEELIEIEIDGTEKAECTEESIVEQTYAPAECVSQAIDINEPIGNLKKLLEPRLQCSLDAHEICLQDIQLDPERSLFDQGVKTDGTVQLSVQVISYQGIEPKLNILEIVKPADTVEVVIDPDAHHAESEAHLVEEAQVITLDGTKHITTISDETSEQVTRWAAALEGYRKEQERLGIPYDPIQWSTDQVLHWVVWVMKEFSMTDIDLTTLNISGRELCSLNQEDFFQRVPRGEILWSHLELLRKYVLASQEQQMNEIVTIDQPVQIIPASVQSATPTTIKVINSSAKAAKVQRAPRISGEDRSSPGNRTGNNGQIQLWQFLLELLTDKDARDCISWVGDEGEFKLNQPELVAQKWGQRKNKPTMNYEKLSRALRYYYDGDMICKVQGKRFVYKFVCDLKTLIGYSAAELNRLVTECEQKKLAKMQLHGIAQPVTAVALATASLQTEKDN
# Outline: as §1
# ERG = biological target: T4, ERG (Homo sapiens, UniProt P11308 1-479)
# T4 sequence: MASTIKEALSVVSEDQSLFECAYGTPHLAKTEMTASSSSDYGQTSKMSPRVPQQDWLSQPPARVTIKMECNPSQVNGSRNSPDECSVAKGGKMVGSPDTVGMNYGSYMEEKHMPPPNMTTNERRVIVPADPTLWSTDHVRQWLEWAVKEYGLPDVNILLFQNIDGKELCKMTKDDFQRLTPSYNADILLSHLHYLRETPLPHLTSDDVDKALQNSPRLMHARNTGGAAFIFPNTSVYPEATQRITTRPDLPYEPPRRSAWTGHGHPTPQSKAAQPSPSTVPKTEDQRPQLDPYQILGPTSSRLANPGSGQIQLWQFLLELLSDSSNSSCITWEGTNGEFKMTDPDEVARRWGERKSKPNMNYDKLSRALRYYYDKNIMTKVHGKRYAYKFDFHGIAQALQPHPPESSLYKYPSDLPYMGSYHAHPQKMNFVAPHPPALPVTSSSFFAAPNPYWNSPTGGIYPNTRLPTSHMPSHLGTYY
# Outline: as §1
# ELF1 = ELF1 (Homo sapiens, UniProt P32519 1-619)
# Outline: as §1
# EHF = biological target: T5, EHF (Homo sapiens, UniProt Q9NZC4 1-300)
# T5 sequence: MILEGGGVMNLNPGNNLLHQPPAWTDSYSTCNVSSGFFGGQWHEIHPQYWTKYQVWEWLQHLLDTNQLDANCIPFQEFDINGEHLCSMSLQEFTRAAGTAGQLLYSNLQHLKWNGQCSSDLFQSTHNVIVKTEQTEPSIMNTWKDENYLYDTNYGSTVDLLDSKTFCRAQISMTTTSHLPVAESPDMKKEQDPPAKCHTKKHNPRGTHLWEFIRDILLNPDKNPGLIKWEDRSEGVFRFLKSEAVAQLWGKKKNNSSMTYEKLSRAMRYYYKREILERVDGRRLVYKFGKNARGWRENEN
# Outline: as §1
# SPI1 = SPI1 (Homo sapiens, UniProt P17947 1-270)
# Outline: as §1
# SPIB = SPIB (Homo sapiens, UniProt Q01892 1-262)
# Outline: as §1
# ELK3 = biological target: T6, ELK3 (Homo sapiens, UniProt P41970 1-407)
# T6 sequence: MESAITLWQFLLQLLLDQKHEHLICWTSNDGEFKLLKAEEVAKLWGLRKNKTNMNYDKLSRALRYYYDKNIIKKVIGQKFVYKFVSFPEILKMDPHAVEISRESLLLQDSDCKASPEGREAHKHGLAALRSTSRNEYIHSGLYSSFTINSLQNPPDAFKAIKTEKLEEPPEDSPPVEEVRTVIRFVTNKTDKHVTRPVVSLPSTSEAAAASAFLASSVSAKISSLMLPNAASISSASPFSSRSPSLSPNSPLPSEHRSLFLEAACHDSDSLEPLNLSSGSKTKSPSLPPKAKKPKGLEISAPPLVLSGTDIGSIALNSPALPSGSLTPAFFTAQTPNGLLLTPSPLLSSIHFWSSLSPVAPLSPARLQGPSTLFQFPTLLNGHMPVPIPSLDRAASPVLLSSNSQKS
# Outline: as §1
# Chain of ELF1 (P32519 whole entry): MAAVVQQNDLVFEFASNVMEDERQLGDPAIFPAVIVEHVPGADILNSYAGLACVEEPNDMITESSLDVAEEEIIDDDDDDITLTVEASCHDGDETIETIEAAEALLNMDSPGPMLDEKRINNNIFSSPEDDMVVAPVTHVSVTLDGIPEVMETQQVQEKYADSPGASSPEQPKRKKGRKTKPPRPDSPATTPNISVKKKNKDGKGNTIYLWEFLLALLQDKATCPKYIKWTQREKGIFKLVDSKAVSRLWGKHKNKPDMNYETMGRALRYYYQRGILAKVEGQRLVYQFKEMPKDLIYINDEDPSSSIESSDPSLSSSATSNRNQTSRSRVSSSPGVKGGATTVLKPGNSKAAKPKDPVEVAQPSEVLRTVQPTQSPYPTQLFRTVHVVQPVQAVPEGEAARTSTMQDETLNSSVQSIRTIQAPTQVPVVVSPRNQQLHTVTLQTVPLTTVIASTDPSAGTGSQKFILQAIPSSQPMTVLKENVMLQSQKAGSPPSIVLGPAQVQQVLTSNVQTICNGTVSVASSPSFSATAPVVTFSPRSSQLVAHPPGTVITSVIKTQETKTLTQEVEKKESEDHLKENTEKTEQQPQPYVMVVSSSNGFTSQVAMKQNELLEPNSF
# Chain of SPIB (Q01892 whole entry): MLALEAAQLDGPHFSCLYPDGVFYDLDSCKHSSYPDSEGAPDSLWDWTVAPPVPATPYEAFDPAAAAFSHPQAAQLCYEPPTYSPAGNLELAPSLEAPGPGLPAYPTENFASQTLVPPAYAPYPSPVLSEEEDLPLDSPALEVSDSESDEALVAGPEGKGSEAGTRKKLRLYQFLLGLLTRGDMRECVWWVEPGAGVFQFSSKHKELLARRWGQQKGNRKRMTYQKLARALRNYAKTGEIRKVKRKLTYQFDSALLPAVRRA
sequence,measurement,setting,value
CCCTTA,binding signal,FLI1,"1.29 fold enrichment (6-mer frequency, TF over GST control)"
same,binding signal,ELK1,"1.24 fold enrichment (6-mer frequency, TF over GST control)"
same,binding signal,GABPA,"1.24 fold enrichment (6-mer frequency, TF over GST control)"
same,binding signal,ERG,"1.28 fold enrichment (6-mer frequency, TF over GST control)"
same,binding signal,ELF1,"1.3 fold enrichment (6-mer frequency, TF over GST control)"
same,binding signal,EHF,"1.32 fold enrichment (6-mer frequency, TF over GST control)"
same,binding signal,SPI1,"1.31 fold enrichment (6-mer frequency, TF over GST control)"
same,binding signal,SPIB,"1.35 fold enrichment (6-mer frequency, TF over GST control)"
same,binding signal,ELK3,"1.25 fold enrichment (6-mer frequency, TF over GST control)"
